From PubChem BioAssay (NCI)
About 83,000 compounds went through this panel and 20% of them were active in at least one assay; those are over-represented in the sample as a whole.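 The test compound was applied at a single concentration to cells in 96-well plates for 48 hours, and percent growth was recorded.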 Active and inactive are the calls of the source. Rule for the calls: active = growth percent below 10; inactive = the rest.

What was measured:
Test in all cases: NCI-60 one-dose screen, 48 h (100 = growth as untreated, 0 = no growth, -100 = all killed)
Conditions in all cases: 10 µM unless noted
SK-MEL-2 melanoma = system: SK-MEL-2 melanoma
EKVX NSCLC = system: EKVX NSCLC
SN12C renal = system: SN12C renal
TK-10 renal = system: TK-10 renal
ACHN renal = system: ACHN renal
CAKI-1 renal = system: CAKI-1 renal
CCRF-CEM leukemia = system: CCRF-CEM leukemia
MOLT-4 leukemia = system: MOLT-4 leukemia
UO-31 renal = system: UO-31 renal
A498 renal = system: A498 renal

Measured: growth

COC(=O)c1cc2c(/C=C3/NC(=S)NC3=O)coc2n1C
inactive: SK-MEL-2 melanoma 107% | EKVX NSCLC 93.4% | SN12C renal 118% | TK-10 renal 89.9% | ACHN renal 95.2% | CAKI-1 renal 74.4% | CCRF-CEM leukemia 85.2% | MOLT-4 leukemia 99.9%

O=C1/C(=C/c2ccccc2O)C(=S)SN1Cc1ccco1
inactive: SK-MEL-2 melanoma 81.4% | SN12C renal 93.8% | UO-31 renal 84.4% | TK-10 renal 98.8% | ACHN renal 106% | CAKI-1 renal 119% | A498 renal 95.2% | CCRF-CEM leukemia 70.7% | MOLT-4 leukemia 99%

Nc1ncnc2c1CN(Cc1ccccc1)CC2
inactive: SK-MEL-2 melanoma 103% | EKVX NSCLC 110% | UO-31 renal 76.2% | TK-10 renal 108% | ACHN renal 103% | CAKI-1 renal 102% | A498 renal 120% | CCRF-CEM leukemia 95.5% | MOLT-4 leukemia 102%

COc1cc(/C=C/C(=O)C(C(=O)/C=C/c2ccc(OC(=O)CCNc3nnc(C)s3)c(OC)c2)C(=O)CCNc2nnc(C)s2)ccc1OC(=O)CCNc1nnc(C)s1
active: SN12C renal -33.9% | ACHN renal -21.4% | CAKI-1 renal -3.62% | MOLT-4 leukemia -27.9%
inactive: SK-MEL-2 melanoma 13.2% | EKVX NSCLC 21.9% | TK-10 renal 29.4% | A498 renal 49.7%

COc1ccc(NC(=O)c2ccc(-c3ccccc3)cc2)c(C(N)=O)c1
inactive: SK-MEL-2 melanoma 99.6% | SN12C renal 96.6% | UO-31 renal 79.6% | TK-10 renal 118% | ACHN renal 102% | CAKI-1 renal 103% | A498 renal 97% | CCRF-CEM leukemia 90% | MOLT-4 leukemia 84.6%

C[C@]12CCC(=O)C=C1CCC1C2[C@@H](O)C[C@@]2(C)C1CC[C@]2(O)C(=O)COC(=O)CCC(=O)O (stereo not given in full)
inactive: SK-MEL-2 melanoma 123% | EKVX NSCLC 78.7% | SN12C renal 57.2% | ACHN renal 102% | CAKI-1 renal 81.1% | A498 renal 118% | CCRF-CEM leukemia 64.9% | MOLT-4 leukemia 115%

CSc1nc(N)c2c(n1)N(C)C=NS2(=O)=O
inactive: SK-MEL-2 melanoma 123% | EKVX NSCLC 113% | SN12C renal 99.3% | TK-10 renal 109% | ACHN renal 99% | CAKI-1 renal 98.2% | CCRF-CEM leukemia 94.4% | MOLT-4 leukemia 107%

CCOc1cc(/C=C/C(=O)C(C(=O)/C=C/c2ccc(OC(=O)CNc3nnc(C)s3)c(OCC)c2)C(=O)CNc2nnc(C)s2)ccc1OC(=O)CNc1nnc(C)s1
active: EKVX NSCLC -13.9% | SN12C renal -3.17% | ACHN renal -85.2% | CAKI-1 renal -6.01% | A498 renal -41.7% | MOLT-4 leukemia -34.3%
inactive: SK-MEL-2 melanoma 11% | TK-10 renal 32.4%

Cc1cc(-c2ccccc2)cc(C)n1
inactive: SK-MEL-2 melanoma 98.1% | EKVX NSCLC 116% | UO-31 renal 78.6% | TK-10 renal 103% | ACHN renal 106% | CAKI-1 renal 103% | A498 renal 116% | CCRF-CEM leukemia 102% | MOLT-4 leukemia 100%

COc1cccc(-c2nc3cc(NC(=O)c4ccc(Cl)c(C#N)c4)ccc3o2)c1
inactive: SK-MEL-2 melanoma 63.8% | SN12C renal 40.2% | UO-31 renal 34.3% | ACHN renal 36.2% | CAKI-1 renal 26.4% | A498 renal 61.6% | CCRF-CEM leukemia 71.1% | MOLT-4 leukemia 78.4%
active: TK-10 renal -12.5%

Cc1ccc2nc(-c3ccc(N(C)C)c(Br)c3)cn2c1
inactive: SK-MEL-2 melanoma 94.3% | EKVX NSCLC 79.5% | SN12C renal 94.8% | TK-10 renal 146% | ACHN renal 95.6% | CAKI-1 renal 126% | A498 renal 118% | MOLT-4 leukemia 28.6%

O=C1C=CC(=O)N1c1ccccc1N1C(=O)C=CC1=O
inactive: SK-MEL-2 melanoma 98.6% | EKVX NSCLC 115% | SN12C renal 97.5% | ACHN renal 88% | CAKI-1 renal 85.2% | A498 renal 101% | MOLT-4 leukemia 99.2%
active: CCRF-CEM leukemia 1.88%

Cc1ccc(/C=C(/C#N)n2nnc3ncccc32)cc1
active: SN12C renal 8.6% | ACHN renal 0.614% | A498 renal -7.36% | CCRF-CEM leukemia 9.57%
inactive: SK-MEL-2 melanoma 17.1% | EKVX NSCLC 24.8% | MOLT-4 leukemia 11.8%

CCOc1cc(/C=C/C(=O)CC(=O)/C=C/c2ccc(OC(=O)CNCCN(CC)CC)c(OCC)c2)ccc1OC(=O)CNCCN(CC)CC
active: SK-MEL-2 melanoma 4.43% | EKVX NSCLC -38.1% | SN12C renal -9.33% | ACHN renal -88.4% | CAKI-1 renal -30.9% | A498 renal -26.8% | CCRF-CEM leukemia 4.21% | MOLT-4 leukemia -23.4%

C/C(=C\CCc1ccoc1)CC/C=C(\C)CCCN1CCSCC1
inactive: SK-MEL-2 melanoma 85.5% | SN12C renal 76.7% | UO-31 renal 62.4% | TK-10 renal 84.9% | ACHN renal 83.8% | CAKI-1 renal 80.7% | A498 renal 38.2% | CCRF-CEM leukemia 62.9% | MOLT-4 leukemia 79.6%

CC(C)N(Cc1ccccc1)c1c(Cl)ssc1=O
inactive: SK-MEL-2 melanoma 93.7% | EKVX NSCLC 100% | SN12C renal 99.7% | TK-10 renal 124% | ACHN renal 102% | CAKI-1 renal 113% | A498 renal 109% | MOLT-4 leukemia 121%

CC(=O)c1ccc(NS(=O)(=O)c2ccc([N+](=O)[O-])cc2)cc1
inactive: SK-MEL-2 melanoma 95.1% | SN12C renal 99.5% | UO-31 renal 77.8% | TK-10 renal 100% | ACHN renal 93.8% | CAKI-1 renal 96.9% | A498 renal 90.5% | CCRF-CEM leukemia 93.8% | MOLT-4 leukemia 87.1%

O=C(Nc1ccc(Cl)cc1)Nc1nc2ccc(OC(F)(F)F)cc2o1
inactive: SK-MEL-2 melanoma 131% | SN12C renal 92.5% | UO-31 renal 87.9% | TK-10 renal 92.9% | ACHN renal 89.4% | CAKI-1 renal 92.7% | A498 renal 119% | CCRF-CEM leukemia 80.1% | MOLT-4 leukemia 76.4%

N#Cc1c(NC(=O)c2ccco2)[n+]([O-])c2ccccc2[n+]1[O-]
inactive: SK-MEL-2 melanoma 92.9% | EKVX NSCLC 98.7% | SN12C renal 93.4% | ACHN renal 110% | CAKI-1 renal 110% | A498 renal 117% | MOLT-4 leukemia 85.3%

COc1ccc(-n2cnc3cc(C(=O)N4CCCCC4)ccc32)cc1
inactive: SK-MEL-2 melanoma 111% | SN12C renal 95% | UO-31 renal 97.4% | TK-10 renal 110% | ACHN renal 97.9% | CAKI-1 renal 98.5% | A498 renal 96.3% | CCRF-CEM leukemia 98% | MOLT-4 leukemia 98%

CC(C)Cn1cnc2c(NCn3nc(-c4cc(Cl)cc(Cl)c4Cl)n(/N=C/c4ccc(Cl)cc4)c3=S)nc3ccccc3c21
inactive: SK-MEL-2 melanoma 81.8% | EKVX NSCLC 70.6% | SN12C renal 85% | TK-10 renal 90.4% | ACHN renal 81.6% | CAKI-1 renal 63.9% | MOLT-4 leukemia 82.2%

O=C(NC1CCCCC1)c1ccc(Nc2ncnc3c2cnn3-c2ccccc2)cc1
inactive: SK-MEL-2 melanoma 79.1% | SN12C renal 19% | UO-31 renal 57.7% | TK-10 renal 51% | ACHN renal 54.3% | CAKI-1 renal 62.3% | A498 renal 50.4% | CCRF-CEM leukemia 64.9% | MOLT-4 leukemia 89.5%

C/C(=C\CCc1ccoc1)CC/C=C(\C)CCCN1CCOCC1
inactive: SK-MEL-2 melanoma 78.7% | SN12C renal 70.5% | UO-31 renal 52.3% | TK-10 renal 61.3% | ACHN renal 76.3% | CAKI-1 renal 58.3% | A498 renal 75.7% | CCRF-CEM leukemia 29.6% | MOLT-4 leukemia 54.2%

C/C(=C\CCc1ccoc1)CC/C=C(\C)CCCNc1ccc(F)cc1
inactive: SK-MEL-2 melanoma 106% | SN12C renal 76.2% | UO-31 renal 54.6% | TK-10 renal 113% | ACHN renal 97.9% | CAKI-1 renal 88.7% | A498 renal 79.7% | CCRF-CEM leukemia 58.7% | MOLT-4 leukemia 59.6%

C1=C(Cc2ccccc2)n2cnc3ncnc(c32)S1
inactive: SK-MEL-2 melanoma 75% | SN12C renal 86.4% | UO-31 renal 48.3% | TK-10 renal 28.6% | ACHN renal 87.2% | CAKI-1 renal 39.6% | A498 renal 99.6% | CCRF-CEM leukemia 58.9% | MOLT-4 leukemia 31.2%

CC(C)CNc1nc(N=[N+]=[N-])nc(NCC(C)C)n1
active: CAKI-1 renal 4.03% [100 µM]
inactive: SK-MEL-2 melanoma 71.9% [100 µM] | SN12C renal 70.8% [100 µM] | UO-31 renal 47.3% [100 µM] | TK-10 renal 77.5% [100 µM] | ACHN renal 53.6% [100 µM] | A498 renal 35.5% [100 µM] | MOLT-4 leukemia 34.4% [100 µM]

COc1cc(OC)c2c(c1Cl)O[C@]1(C2=O)C(OCc2ccccc2)=CC(=O)C[C@H]1C
inactive: SN12C renal 13.3% | TK-10 renal 15.9% | CAKI-1 renal 10.9% | CCRF-CEM leukemia 10.4% | MOLT-4 leukemia 14.1%
active: SK-MEL-2 melanoma 2.04% | UO-31 renal 9% | ACHN renal 6.86% | A498 renal -0.948%

Cc1ccc(C2=Nc3c(ccc4c(C)c(C)c(=O)oc34)OC2)cc1
inactive: SK-MEL-2 melanoma 95.8% | SN12C renal 98.7% | UO-31 renal 82.6% | TK-10 renal 108% | ACHN renal 99.1% | CAKI-1 renal 92.2% | A498 renal 110% | MOLT-4 leukemia 101%
